# GalR3 antag: blocks the human galanin receptor 3. O60755. actives 0.44% (n = 360,000). HEK293 GalR3-CNG cAMP membrane potential fluorescence; galR3 body fused to GalR1 C-terminus. AID 651719. inhibition, % at 3 µM;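 active means inhibition above the screen-wide average plus 3 SD, cut at about 13% in these data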;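 further: forskolin and galanin both at EC90 stimulate the cells; cAMP rise reported by CNG channel membrane potential dye signal; 0% = forskolin plus galanin with DMSO and 100% = forskolin alone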
# Target sequence (O60755 1-299 limits assumed): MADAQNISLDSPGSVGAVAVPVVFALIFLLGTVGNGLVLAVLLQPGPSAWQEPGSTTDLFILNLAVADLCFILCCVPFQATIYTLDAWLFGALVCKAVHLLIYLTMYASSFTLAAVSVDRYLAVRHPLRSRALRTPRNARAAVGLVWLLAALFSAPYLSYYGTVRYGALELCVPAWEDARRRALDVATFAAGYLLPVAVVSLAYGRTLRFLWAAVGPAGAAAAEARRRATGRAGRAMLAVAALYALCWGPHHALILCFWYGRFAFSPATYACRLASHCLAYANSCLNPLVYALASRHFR
# NR2F2 inh: NR2F2 (human) inhibition, primary screen; inhibition, % at 8.6 µM; AID 686940; actives 0.7% (n = 370,000); HEK293T NGFI-A luciferase reporter, luminescence; P24468;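 active means inhibition above a per-plate cutoff, mean inhibition of test wells between control levels plus 3 SD, cut at about 38% in these data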;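 further: cells cotransfected with COUP-TFII expression vector driving the NGFI-A reporter; 0% = median of COUP-TF2 test wells and 100% = reporter-only cells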
# HIV Env fusion: HIV envelope-mediated fusion inhibition; HeLa-JRFL Env/CEM21 cell fusion, luciferase; inhibition, % at 12.3 µM; actives 1.1% (n = 360,000); AID 651610;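 active means mean replicate inhibition score of at least 50 and every replicate individually at or above 50; inconclusive means only one of the two criteria met; inactive means mean below 50 and not all replicates reaching 50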;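 further: 0% = plate neutral controls and 100% = maraviroc near 300 nM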
# Gli-Sufu antag: antagonists of Gli-Sufu signaling; Sufu-KO-LIGHT fibroblasts, Gli luciferase reporter luminescence; inhibition, % at 5 µM; actives 0.74% (n = 340,000);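 active means inhibition above about 55%, limit read from the data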;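 further: 0% = DMSO-treated cells and 100% = wells with medium but no cells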
# aDG glyco up: alpha-DG glycosylation activation. Pro5-aDG cells, alpha-DG glycosylation AlphaScreen (IIH6); 0% Pro5, 100% B10-LARGE cell signal. activation, % at 10 µM. actives 0.22% (n = 360,000);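 active means activation of at least 8% versus controls, or a plate z-score of at least 8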;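 further: Pro5 are CHO cells carrying HIG-tagged alpha-DG that lacks glycosylation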
# VP16 Luc counter: counter-screen for COUP-TFII antagonists: inhibitors of VP16. actives 25% (n = 2,500). HEK293 Gal4-VP16 luciferase reporter, luminescence. inhibition, % at 8.5 µM. shares compounds with NR2F2 inh; in the data active means inhibition above about 13%
# NR2F2 inh conf: COUP-TFII (NR2F2) inhibition, confirmation assay | shares compounds with NR2F2 inh | HEK293 NGFI-A luciferase reporter, luminescence | inhibition, % at 8.5 µM | actives 45% (n = 2,500) | AID 687008;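 active means mean inhibition over three repeats above a set limit taken from the earlier primary screen, cut at about 38% in these data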;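 further: 100% = cells given the luciferase reporter alone without the COUP-TF2 vector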
# Numbers without * were called inactive; u = inconclusive; x = no result shown; [ ] = dose if it differs, or a comment. Only some compounds are listed: those with a hit (about 2.1% of all), similar ones and a draw of the others.
SMILES,GalR3 antag,NR2F2 inh,HIV Env fusion,Gli-Sufu antag,aDG glyco up,VP16 Luc counter,NR2F2 inh conf
CN(C)C(=O)c1ccc(-c2ccc([C@H]3[C@@H](C#N)N(C(=O)C4CCOCC4)[C@H]3CO)cc2)cc1,x,x,-1[16.7 µM],x,x,x,x
COC(=O)c1ccccc1NC(=O)c1ccccc1N(C)S(=O)(=O)c1ccccc1,-4,9,13,-7,0,x,x
NC(=O)c1cc([N+](=O)[O-])ccc1NCc1ccc(N)cc1,0,52*,71*,17,0,64*,50*
CC=Cc1ccc2n(c1=O)C[C@@H]1[C@@H](CO)[C@H](C(=O)NCCc3ccncc3)[C@H]2N1CCC(F)(F)F (mixture of isomers),x,x,2[16.7 µM],x,x,x,x
C[C@@H]1CN([C@H](C)CO)S(=O)(=O)c2ccc(C#CC3CC3)cc2O[C@@H]1CN(C)C(=O)CN(C)C,x,x,7[16.7 µM],x,x,x,x
Cc1nc2c(-c3ccccc3)c(C)nn2c(C)c1CCC(=O)NCc1ccco1,1,19,10,3,0,x,x
CCOC(=O)c1ccc(NC(=O)COc2ccc(S(=O)(=O)NC(C)CC)cc2)cc1 (configuration not stated),-3,47*,33,6,1,0,26
Cc1noc(C)c1NC(=O)Nc1ccc2c(c1)C(=O)N(C)[C@H]1CC[C@H](CC(=O)N[C@@H]3CCN(Cc4ccccc4)C3)O[C@H]1CO2,x,x,6[16.7 µM],x,x,x,x
CN(CC(=O)Nc1cccc(F)c1)C(=O)c1cccc(S(=O)(=O)N2CCN(c3ccc(F)cc3)CC2)c1,-7,42*,x,14,2,4,14
O=C(Nc1cccc2ncccc12)c1ccc(OCc2ccccc2)cc1,-10,43*,18,28,2,-9,16
CCC(=O)Nc1ccc2c(c1)C(=O)N(C)[C@H]1CC[C@@H](CC(=O)NCCc3ccncc3)O[C@@H]1CO2,x,x,-10[16.7 µM],x,x,x,x
CN(CC(=O)Nc1ccc(Cl)c(C(F)(F)F)c1)C(=O)Cc1n[nH]c(=O)c2ccccc12,-6,46*,24,11,0,-5,10
COc1ccc(/C=N\NC(=O)c2ccccc2OC)cc1COc1ccccc1C,2,-14,16,13,0,x,x
O=C(NCC[C@H]1CC[C@@H](NC(=O)Nc2cc(F)ccc2F)[C@H](CO)O1)Nc1ccc(F)cc1,x,x,-6[16.7 µM],x,x,x,x
O=C(C[C@@H]1C[C@H]2c3cc(NC(=O)Nc4ccccc4F)ccc3O[C@H]2[C@H](CO)O1)NCC1CC1,x,x,-31[16.7 µM],x,x,x,x
COc1ccc(CNn2c(-c3cccs3)nc3ccccc3c2=O)cc1OC,-4,38*,21,11,-1,-9,6
Cc1scc(C(=O)N/N=C/c2ccc([N+](=O)[O-])o2)c1C,-1,50*,-32,x,7,57*,59*
C[C@@H]1CN([C@@H](C)CO)C(=O)c2cc(NC(=O)CCC(F)(F)F)ccc2O[C@@H](C)CCCCO[C@H]1CN(C)S(=O)(=O)c1cccs1,x,x,-13[16.7 µM],x,x,x,x
C[C@@H]1CCCCO[C@H](CN(C)C(=O)Nc2cccc3ccccc23)[C@H](C)CN([C@@H](C)CO)C(=O)c2cc(NC(=O)Nc3ccc(F)cc3)ccc2O1,x,x,0[16.7 µM],x,x,x,x
NC(=O)c1sc2nc3c(c(-c4cccs4)c2c1N)CCCCC3,-2,43*,126*,-18,0,14*,32
CC(C)NC(=O)N(C)C[C@H]1Oc2ccc(NC(=O)C3CC3)cc2C(=O)N([C@@H](C)CO)C[C@H]1C,x,x,4[16.7 µM],x,x,x,x
CC(C)Oc1ccc(/C=C(\C#N)C(=O)NC2CC2)cc1,-4,82*,4,-3,0,-95,-37
CCN(CC)S(=O)(=O)c1ccc(/C=C/C(=O)Nc2ccc(F)cc2F)cc1,-4,50*,36,-12,0,-34,28
O=C(Nc1ccc(S(=O)(=O)NC2=NCCCCC2)cc1)c1cccs1,-6,-21,x,1,0,x,x
N#C/C(=N/Nc1ccc(OC(F)(F)F)cc1)C(N)=S,-5,38*,-33,61*,0,-121,-54
SMILES,GalR3 antag,NR2F2 inh,HIV Env fusion,Gli-Sufu antag,aDG glyco up,VP16 Luc counter,NR2F2 inh conf
CC(C)[C@@H](C)NC(=O)N(C)C[C@@H]1OCc2ccccc2-c2ccccc2C(=O)N([C@H](C)CO)C[C@H]1C,x,x,-1[16.7 µM],x,x,x,x
COc1cccc(-n2c(-c3ccccc3)c[nH]c2=S)c1,-4,3,-10,-4,0,x,x
N#Cc1c(NC(=O)CSc2ncn[nH]2)sc2c1CCCCC2,-7,88*,46,34,0,81*,79*
C=C1C(=O)O[C@@H]2C[C@@H](C)[C@@H]3C=CC(=O)[C@@]3(C)[C@@H](OC(C)=O)[C@H]12,-4,86*,129*,96*,x,94*,105*
O=C(OCc1ccccc1)N1CCC2CC1c1ccc(Cl)cc12 (configuration not stated),-7,-3,-12,x,1,x,x
COc1cccc(CN(C)C(=O)c2cc(COc3c(F)cccc3F)on2)c1,1,0,9,-3,0,x,x
O=C(COc1ccc(Cl)cc1Cl)NCCCN1CCOCC1,-5,1,-12,-1,0,x,x
CN(C)S(=O)(=O)c1cccc(NC(=O)c2cccc(S(=O)(=O)N3CCc4ccccc43)c2)c1,-7,42*,x,3,1,-4,18
O=C(Nc1nc(-c2ccc(F)cc2)cs1)C1CCN(C(=O)c2ccc(F)cc2)CC1,-8,58*,-6,41,2,4,46*
O=C(Nc1cccc(S(=O)(=O)N2CCCCCC2)c1)C1CCN(C(=O)c2ccc(Cl)cc2)CC1,2,42*,6,19,1,-3,9
C[C@@H]1CN([C@@H](C)CO)C(=O)c2cc(NC(=O)CCN3CCOCC3)ccc2O[C@H]1CN(C)Cc1ccc(-c2ccccc2)cc1,x,x,6[16.7 µM],x,x,x,x
C[C@H]1CN([C@@H](C)CO)S(=O)(=O)c2ccc(C3=CCCCC3)cc2O[C@@H]1CN(C)C(=O)C1CC1,x,x,22[16.7 µM],x,x,x,x
COc1ccc(OCC(=O)Nc2ccc(N3CCN(C(=O)c4ccccc4)CC3)c(Cl)c2)cc1,-1,59*,62*,36,2,-7,31
Cc1ccc(NC(=O)c2ccccc2NS(=O)(=O)c2ccc(F)cc2)cc1S(=O)(=O)N1CCCCC1,-4,38*,u,43,1,-9,13
CCOC(=O)Cc1csc(NC(=O)/C=C/c2cccc(Br)c2)n1,-5,58*,14,11,4,-7,14
Cc1nn(C(C)(C)C)c(C)c1/C=N/OC(=O)Nc1ccc(Cl)cc1,-7,99*,28,92*,0,94*,107*
COc1ccccc1NC(=O)N[C@H]1CC[C@H](CCNS(=O)(=O)c2ccc(F)cc2)O[C@@H]1CO,x,x,-2[16.7 µM],x,x,x,x

# Screening data (PubChem)
